Test results published in PubChem BioAssay AID488857 (Sanford-Burnham Center for Chemical Genomics, 2010).
About 560 (40%) of roughly 1,400 compounds were called active.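 Rule for the calls: active = mean inhibition over duplicate tests at 10 µM above 50%; inactive = the rest.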 So high a share suggests a set chosen from earlier hits. The list shows a part of the results.

Assay: ASC/caspase-1 reporter retest in S. cerevisiae at one dose, specificity check for NALP1 project (AID 488857)
Conditions: S. cerevisiae ASC/Caspase-1, beta-galactosidase luminescence, 24 h; at 10 µM; active compounds read high

inhibition, active:
COc1ccc2oc(=Nc3ccccc3)c(-c3nc4ccccc4[nH]3)cc2c1 59.1%
CC(C)(C)c1nnc(N/N=C/c2cc(Br)ccc2O)n(N)c1=O 86.8%
O=C(Nc1ccc2c(c1)Cc1ccccc1-2)c1ccncc1 74.5%
Oc1c(Cl)cc(Cl)c(Cl)c1Cc1c(O)c(Cl)cc(Cl)c1Cl 98.4%
CC(NCCC(c1ccccc1)c1ccccc1)c1ccccc1 (configuration not stated) 50.4%
COc1ccccc1NC(=O)c1ccc(C)s1 50.4%
CN(C)c1ccc(N/C=C/C(=O)c2ccccc2)cc1 62.9%
CC1=CC2=NC(=O)/C(=C\c3cccn3CCOc3cccc(C)c3)C(=N)N2O1 85.1%
CCOc1c(Cl)cc(CNCC(C)C)cc1OC 50%
CC1CCCN(c2nc(NCc3ccco3)nc(N)c2[N+](=O)[O-])C1 (configuration not stated) 62%
O=C(COC(=O)Cc1c(F)cccc1Cl)NCCC1=CCCCC1 61.6%
CCOC(=O)/C=C/C(=O)Nc1cccc([N+](=O)[O-])c1 55.5%
CCCCCOc1ccc(Br)cc1CSC(=N)N 59%
CC[n+]1c(/C=C/N(C)c2ccccc2)n(-c2ccccc2)c2ccc(-c3nc4ccccc4s3)cc21 64.5%
CCOc1ccc(S(=O)(=O)N2c3ccccc3CC2C)cc1 (configuration not stated) 52.7%
Cc1ccc(OCCCCN(C)Cc2ccccc2)c(Br)c1 54.8%
COC(=O)c1c(NC(=O)C2CCCO2)sc2c1CCC2 (configuration not stated) 58%
CCOc1ccc(N2C(=O)CC(N)C2=O)cc1 (configuration not stated) 70%
CCCCCCOc1ccc(/C(C)=N/NC2=NCCN2)cc1 80.3%
CCN1c2ccccc2-c2nc3ccccc3n2C1c1cccs1 (configuration not stated) 63.7%
CC(C)CN=C(NS(=O)(=O)c1ccccc1)C(Cl)(Cl)Cl 51.1%
CCc1ccc(OCCNC(=O)OCc2ccccc2)cc1 57.6%
CCC(=O)Nc1cccc(-c2nc3ccccc3o2)c1 78.7%
O=[N+]([O-])c1cccc(CNc2ccc3c(c2)CCC3)c1 59.6%
Cc1ccc2occ(C(=O)c3ccco3)c(=O)c2c1 84%
O=C(Nc1ccc(C#Cc2ccccc2)cc1)C1CC1 73.2%
Clc1cccc(OCCN2CCN(CCOc3cccc(Cl)c3)CC2)c1 65.6%
COc1ccccc1-c1nnc2sc(COc3ccc(Cl)cc3)nn12 56.9%
O=C(NC1=NCCS1)c1ccc(Cl)s1 53%

inhibition, inactive:
CCn1ncc([N+](=O)[O-])c1C(=O)Nc1ccc(C(=O)N2CCCCC2)cc1 43.9%
Cc1cc(C)cc(NS(=O)(=O)c2ccc(NC(=O)C3CCCCC3C(=O)O)cc2)c1 (configuration not stated) 26.8%
COc1ccccc1NS(=O)(=O)c1ccc(NC(=O)Cc2cccs2)cc1 33.9%
CCOC(=O)c1c(C)n(C)c2ccc(OC)c(NC(=O)CN3CCN(C4CCCCC4)CC3)c12 21.6%
O=C(CCNC(=O)c1ccccc1Cl)Nc1ccc2c(c1)OCO2 34.6%
COc1ccccc1NC(=O)Nc1ccc2c(c1)nnn2C 25.1%
O=C(Nc1nc(-c2ccco2)c(-c2ccco2)s1)C1CCC1 45.5%
COc1ccc2c(c1)C1=NN(/C(C)=C/C(C)=O)C(c3ccc(F)cc3)C1CC2 (configuration not stated) 45.9%
O=C(N/N=C/c1ccncc1)c1cc2ccccc2o1 41.4%
O=C1CCCc2ccccc2N1Cc1ccc(Cl)cc1Cl 31.8%
CC1CCN(c2ccccc2NC(=O)c2ccc(N3CCOCC3)c([N+](=O)[O-])c2)CC1 27.4%
O=C(O)c1cccnc1C(=O)N1CCc2c([nH]c3ccccc23)C1C(F)(F)F (configuration not stated) 18.5%
O=S(=O)(CC(CN1CCCC1)N1CCCC1)c1ccc2ccccc2c1 (configuration not stated) 30.2%
CCOC(=O)c1cc(-c2ccccc2)n(CC(=O)Nc2ccc(OC)c(OC)c2)c1C 37.5%
CC(=O)c1ccc(NC(=O)Nc2ccc(Cl)cc2)cc1 44.4%
C/C(=N\Nc1nc2c(s1)CCCC2)c1ccccc1 37.2%
O=C(c1cccc(F)c1)N1CCN(c2cc(N3CCCCC3)c(F)cc2[N+](=O)[O-])CC1 49.4%
COc1ccccc1/C=N\N=C(\N)c1ccccn1 48.5%
O=C(COc1ccccc1Cl)NCCC1=CCCCC1 48.4%
N#Cc1cnn(-c2ncnc3sc4c(c23)CCCC4)c1N 37.2%
COc1ccc2c(c1)NC(=O)CC(c1ccccc1)=N2 43.8%
O=C(O)c1ccccc1SC1CC(=O)N(c2ccccc2)C1=O (configuration not stated) 34.5%
O=C1/C(=C\c2cccnc2)CN(Cc2ccccc2)C/C1=C\c1cccnc1 30.4%
CCOC(=O)C1=C(O)c2ccccc2C(=O)/C1=C\c1ccc(C)cc1 24.1%
CC/C(=N\NC(=O)c1ccccc1Cl)c1ccc(Br)s1 38.1%
Cc1ccc(NC(=O)CN(C)C(=O)COc2cccc3cccnc23)cc1 21.4%
CCCCC(=O)Nc1ccc(C(=O)NNC(=S)NC(=O)c2ccco2)cc1 30.9%
CC(C)CC(=O)N1CCN(c2ccc([N+](=O)[O-])cc2Cl)CC1 39.9%
CCOC(=O)c1cc([N+](=O)[O-])c([N+](=O)[O-])cc1NC(C)=O 22.4%
O=C(Nc1nc2c(c(=O)[nH]1)CCCC2)C1CC1 31.5%
O=C1C=CC(=O)N1CCNc1ncc(C(F)(F)F)cc1Cl 44%
Cc1ccc(NC(=O)N(C2CCCCC2)C(C)c2cccnc2)cc1C (configuration not stated) 48.4%
Clc1ccc(Cn2c(/C=C/c3ccco3)nc3ccccc32)cc1 46.5%
Fc1ccc(Nc2nc(Oc3ccccc3F)nc(N3CCCC3)n2)cc1 41.3%
COc1cccc(CN(C)CC(=O)Nc2cccc(S(N)(=O)=O)c2)c1OC 32.5%
CCC(C)NCCOc1cccc(Br)c1 (configuration not stated) 39.6%
CC1CCCC/C1=N\Nc1ccc(S(N)(=O)=O)cc1[N+](=O)[O-] (configuration not stated) 25.7%
O=C(NCC1CCCO1)C(c1cccs1)N(Cc1cccs1)C(=O)Cn1nnc(-c2cccs2)n1 (configuration not stated) 39.1%
